From PubChem BioAssay (NCATS) come the findings set out here.

Where “and” joins values, the source holds several entries; their conditions need not be identical. Equal values may be shown once. Inconclusive results are not listed. Where a structure was tested more than once in an assay, its records may differ in their call. A number with no mark means an inactive call. Calls of active or inactive are those of the source. The call rests on the fitted dose curve; in most records, active means well fitted inhibition curve with a large enough effect; inconclusive means small, poorly fitted or top-dose-only effect; inactive means flat fitted curve, though single readings scatter. Non-standard residues stand in square brackets, D forms with d. Residues, ends and D or L forms follow the SMILES beside them. *: point of attachment. Nva = CCC[C@H](N)C(=O)O; Cbz = O=C(OCc1ccccc1)*
On the % scale 0 is the no-effect control and ±100 the full control effect; potency means the concentration at half of the fitted maximal effect.

The test concerns CRL-7250. As to the kind of experiment: Cytotoxic Profiling of Annotated Libraries Using Quantitative High-Throughput Screening (AID 1296008). Further: nearly all actives have a fitted effect of over 60% in size. Particulars: Five cell lines viability, CellTiter-Glo ATP luminescence, 48-72 h; max response: active compounds read low. Summed up:
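Cells exposed to compounds for 48 or 72 hr at 37 degrees Celsius. Viability read as ATP-coupled luminescence with CellTiter-Glo after 10 min at room temperature.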
Background: ATP-based viability assays read luminescence as a measure of living cells.
Turning to `CCc1nc(-c2cccc(C)c2)c(-c2ccnc(NC(=O)c3ccccc3)c2)s1`, the call was inactive.

With `C#C[C@]1(O)CC[C@@H]2[C@@H]3CCC4=CC(=O)CC[C@@H]4[C@H]3CC[C@@]21CC`, the max response is -6.84%.

Turning to `Nc1ccc(C(=O)Nc2cccc(-c3nc(N4CCOCC4)c4oc5ncccc5c4n3)c2)cn1`, the call was inactive.

As for `O=C(O)C=Cc1ccc(Cn2ccnc2)cc1`, the max response was 3.43%.

In the case of `Cc1cnc(Nc2ccc(CN3CCOCC3)cc2)nc1Nc1cccc(S(=O)(=O)NC(C)(C)C)c1`, the Potency is 3.32 µM (active) and 4.61 µM (active).

In the case of `COc1cc2c(cc1OC)[C@@H]1C(=O)c3ccc4c(c3O[C@@H]1CO2)C=CC(C)(C)O4`, the Potency is 0.0148 µM (active).

As for `Cc1cc(C(=O)NOCCO)c(Nc2ccc(I)cc2F)n(C)c1=O`, the Potency was 0.743 µM (active).

For the molecule `O=C(Nc1ccc(Oc2ccnc3[nH]ccc23)c(F)c1)c1cccn(-c2ccc(F)cc2)c1=O`, the max response is -4.56%.

For the molecule `CCOC(=O)C1=C(C)NC(=S)NC1c1cccc(O)c1` (configuration not stated), the max response is -18.5%.

`N#Cc1ccc(COC[C@H]2O[C@@H](n3c(NCc4ccc(Cl)c(Cl)c4)nc4c(N)ncnc43)[C@@H](O)[C@@H]2O)cc1`: the max response is -5.8%.

Turning to `CN[C@@H]1C[C@H]2O[C@@](C)([C@H]1OC)n1c3ccccc3c3c4c(c5c6ccccc6n2c5c31)C(=O)N[C@H]4O`, the Potency was 0.264 µM (active).

Turning to `CCN1CCN(C(=O)N[C@H](C(=O)N[C@@H]2C(=O)N3C(C(=O)O)=C(CSc4nnnn4C)CS[C@@H]23)c2ccc(O)cc2)C(=O)C1=O`, the max response is 2.05%.

Take `CC(C)(N)c1ccc(-c2nc3ccccc3nc2-c2ccccc2)cc1`: the Potency was 0.0743 µM (active) and the max response is -8.83%.

For the molecule `CS[C@H]1SC[C@@H]2C(=O)N(C)[C@H](C(C)C)C(=O)OC[C@H](NC(=O)c3cnc4ccccc4n3)C(=O)N[C@H](C)C(=O)N(C)[C@@H]1C(=O)N(C)[C@H](C(C)C)C(=O)OC[C@H](NC(=O)c1cnc3ccccc3n1)C(=O)N[C@H](C)C(=O)N2C`, the Potency was 0.0074 µM (active).

In the case of `CCOC(=O)N1CCN([N+]([O-])=NOc2ccc([N+](=O)[O-])cc2C#N)CC1`, the Potency was 5.26 µM (active).

Regarding `c1cc(N[C@@H]2CCNC2)nc(-c2cnc3ccc(-c4cn[nH]c4)cn23)c1`, the Potency was 11.8 µM (active).

In the case of `COc1cc2c(Nc3ccc(Cl)c(Cl)c3F)ncnc2cc1OCC1C[C@@H]2CN(C)C[C@H]2C1`, the Potency is 9.35 µM (active).

Turning to `CO[C@@H]1[C@@H](O)[C@H](O)[C@@H](n2c3c(Cl)cccc3c3c4c(c5c6cccc(Cl)c6[nH]c5c32)C(=O)NC4=O)O[C@@H]1CO`, the Potency was 3.72 µM (active).

Turning to `CCOC(=O)[C@@H](N)Cc1ccc(-c2cc(O[C@H](c3ccc(Cl)cc3-n3ccc(C)n3)C(F)(F)F)nc(N)n2)cc1`, the max response is -8.01%.

On to `O=C(O)c1ccc(Nc2ncc3c(n2)-c2ccc(Cl)cc2C(c2c(F)cccc2F)=NC3)cc1`, for which the max response was 0.615% and the call was inactive.

In the case of `COc1ccc(S(=O)(=O)Nc2cccnc2Nc2ccc(O)cc2)cc1`, the Potency is 3.66 µM (active).

With `CCN(CC)Cc1ccc2cc(COC(=O)Nc3ccc(C(=O)NO)cc3)ccc2c1`, the Potency was 7.43 µM (active).

Turning to `c1cc(CN2CCCNCCNCCCNCC2)ccc1CN1CCCNCCNCCCNCC1`, the max response was -0.856%.

As for `CC(C)N1[N]C(=C2C=c3cc(O)ccc3=N2)c2c(N)ncnc21`, the Potency was 0.0418 µM (active).

As to `CCOc1cc2ncc(C#N)c(Nc3ccc(OCc4ccccn4)c(Cl)c3)c2cc1NC(=O)C=CCN(C)C`, the Potency is 1.05 µM (active).

Consider `C=C1C(=O)O[C@H]2[C@@H]1CCC(C)=CCC[C@@]1(C)O[C@@H]21`, for which the Potency was 11.8 µM (active).

For `COc1cccc2c1C(=O)c1c(O)c3c(c(O)c1C2=O)C[C@@](O)(C(=O)CO)C[C@H]3O[C@H]1C[C@H](N)[C@H](O)[C@H](C)O1`, the Potency is 0.418 µM (active).

With `NC(=O)c1ncn([C@@H]2O[C@H](CO)[C@@H](O)[C@@H]2O)c1O`, the max response was -0.101%.

Take `CCCCOc1ccc(C(=O)Nc2ccc(F)cc2F)cc1`: the max response is -1.1% and the outcome was inactive.

As for `Nc1ncn([C@@H]2O[C@H](CO)[C@@H](O)[C@@H]2O)c(=O)n1`, the Potency was 5.26 µM (active).

As for `Cn1cc(CNCC2CCN(c3ncc(C(=O)NO)cn3)CC2)c2ccccc21`, the Potency was 0.332 µM (active).

For `N#CC(=C(O)c1ccc(Cl)cc1Cl)c1nc2cc(Cl)ccc2c(=O)[nH]1`, the max response was -6.32%.

For the molecule `c1cncc(CN2CCC(n3ncc4c(N5CCOCC5)nc(-c5ccc6[nH]ccc6c5)nc43)CC2)c1`, the Potency is 4.18 µM (active) and 7.31 µM (active).

On to `COc1ccc(C=Cc2cc(OC)c(OC)c(OC)c2)cc1NC(=O)[C@H](N)CO`, for which the Potency was 0.0332 µM (active).

Consider `C[C@H]1O[C@H](O[C@H]2[C@H](O)[C@@H](O)[C@@H](O[C@H]3[C@H](O)[C@@H](O)C(O)O[C@H]3CO)O[C@H]2CO)[C@H](O)[C@@H](O)[C@H]1N[C@H]1C=C(CO)[C@@H](O)[C@H](O)[C@@H]1O` (some centres not stated), for which the max response was 1.59%.

Take `COc1cc(N2CCC(C(N)=O)CC2)ccc1Nc1nc(N)c(Cl)c(Nc2ccccc2S(=O)(=O)C(C)C)n1`: the molecule was called inactive.

`CCC[C@@H](C=O)NC(=O)[C@H](CC(C)C)NC(=O)[C@H](CC(C)C)NC(=O)OCc1ccccc1` (Cbz-Leu-Leu-[Nva]-aldehyde): the Potency was 4.18 µM (active).

For the molecule `CC(Cc1ccc(O)c(O)c1)(NN)C(=O)O` (configuration not stated), the outcome was inactive.

For `C[C@H](NCc1ccc2c(c1)nc(NC(=O)c1ccc(-c3cn[nH]c3)s1)n2CCc1ccccc1)C(C)(C)C`, the Potency was 1.87 µM (active).
